From PubChem BioAssay
TRPML1 agonist = agonists of human TRPML1 channel. TRPML1-expressing cells, Ca2+ dye fluorescence, FDSS. AID 624414. 0.12% of 410,000 active. activation, % (test concentration not listed). Q9GZU1; in the data active = activation above about 50%; inconclusive = mostly about 30% to 49%
Target sequence (Q9GZU1 whole entry, looked up): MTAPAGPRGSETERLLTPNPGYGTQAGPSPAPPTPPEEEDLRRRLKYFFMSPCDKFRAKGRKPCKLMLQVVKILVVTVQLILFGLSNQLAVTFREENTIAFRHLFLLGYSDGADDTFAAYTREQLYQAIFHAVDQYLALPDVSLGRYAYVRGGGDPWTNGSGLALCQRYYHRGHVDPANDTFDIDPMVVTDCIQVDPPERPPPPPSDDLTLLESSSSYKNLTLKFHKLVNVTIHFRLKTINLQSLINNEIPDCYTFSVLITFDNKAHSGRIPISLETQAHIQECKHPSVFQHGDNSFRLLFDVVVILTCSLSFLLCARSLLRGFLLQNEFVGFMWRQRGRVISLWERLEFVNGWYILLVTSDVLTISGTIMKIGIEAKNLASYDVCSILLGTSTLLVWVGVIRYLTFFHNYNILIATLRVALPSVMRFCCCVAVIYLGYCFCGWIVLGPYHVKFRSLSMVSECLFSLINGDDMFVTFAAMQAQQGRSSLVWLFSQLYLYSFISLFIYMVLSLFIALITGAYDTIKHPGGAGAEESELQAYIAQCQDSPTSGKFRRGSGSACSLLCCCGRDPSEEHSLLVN
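TRPML1-DL cells, Tet-induced overnight (~16 h, 37 degrees C), loaded 45-90 min at room temperature with Ca8 no-wash calcium dye plus quencher. FDSS fluorescence: 10 s baseline, compound pin-transfer, 110 s agonist read, then EC80 54-4 (4uM final) and 110 s antagonist read.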
TRHR PAM = allosteric enhancers of human TRH receptor | 0.66% of 360,000 active | enhancement, % at 2 µM | TRHR cells, fluo-8 calcium fluorescence, EC20 TRH enhancement; in the data active = enhancement above about 30%
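Enhancer read-out: after compound pinning and an initial kinetic agonist-mode read, an EC20 of TRH (10 nM final) was injected and fluo-8 calcium signal (Ex 480/Em 530) followed at 1 s/cycle for 100 cycles in TRHR-expressing cells.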
TRPML1 inh = blocks the human TRPML1 channel | TRPML1-inducible cells, Ca2+ dye fluorescence, FDSS; hits give low values; inhibition of EC80 agonist-evoked calcium signal | activity change, negative = inhibition, % (concentration not given with the values) | 0.02% of 390,000 active | AID 624415; in the data active = activity change below about -50%; inconclusive = between about -30% and that limit;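 also: stimulus is agonist 54-4 at its EC80 concentration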
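TRPML1-DL cells, Tet-induced overnight (~16 h, 37 °C) at 1,500 cells/well, were loaded with Ca8 no-wash dye plus quencher for 45-90 min at room temperature. Compounds were pinned during FDSS kinetic reading; agonist 54-4 at EC80 (4 uM final) then added.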
TRHR ag = agonists of human TRH receptor; TRHR cells, calcium flux fluo-8, FDSS agonist mode; activation, % at 2 µM; 0.18% of 360,000 active; in the data active = activation above about 30%
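Read-out: compound-evoked intracellular calcium rise in TRHR cells, fluo-8 dye, kinetic FDSS fluorescence at 1 s/cycle following a 10-cycle baseline. Cells cultured overnight before dye loading (30 min–1.5 h, RT).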
Each line names hits and unclear results; the compound was inactive in the other large screens; ! = a repeat was not active. Sampled rows, rich in hits. Any-hit rate of the full collection: about 0.81%.

COC(=O)c1ccccc1-c1c2ccc(=N)cc-2oc2cc(N)ccc12	TRPML1 agonist 99, TRHR ag 198
C(=Nc1ccc(/C=C/c2ccnc3ccccc23)cc1)c1ccc2c(c1)OCO2	none (no result: TRHR PAM, TRPML1 inh, TRHR ag)
CS(=O)(=O)N1CCN(/[N+]([O-])=N/Oc2ccc([N+](=O)[O-])cc2[N+](=O)[O-])CC1 (tested in a mixture with another compound)	none (no result: TRHR PAM, TRHR ag)
CCCCOC(=O)c1ccc(NC(=O)/C(C#N)=C/c2ccc(-c3ccccc3)o2)cc1	TRHR ag 47
N#Cc1ccc(Oc2c(Cl)cncc2Cl)cc1	TRHR PAM 37
O=C(Nc1cccc(S(=O)(=O)N2CCCCCC2)c1)c1ccc2ccccc2n1	none
COc1cccc(CNS(=O)(=O)c2cc3[nH]c(=O)c(=O)[nH]c3cc2C)c1	TRHR PAM 31
CCN(CC)/[N+]([O-])=N/OCOC(=O)C(C)c1ccc2cc(OC(C)=O)ccc2c1 (stereo not given)	none (no result: TRHR PAM, TRHR ag)
O=C1NC(=O)C(CC(=O)N(Cc2ccco2)C2(C(=O)NC3CCCC3)CCCCC2)N1 (stereo not given)	TRHR PAM 33
Cn1c(C(c2cc3ccccc3n2C)c2cc3ccccc3n2C)cc2ccccc21	none (no result: TRHR PAM, TRPML1 inh, TRHR ag)
CC(C)[C@H]1COCCS(=O)(=O)N1Cc1cccc([N+](=O)[O-])c1	none (no result: TRHR PAM, TRPML1 inh, TRHR ag)
Cc1cc(C)cc(N=Cc2[nH]c3ccc(Br)c(Cl)c3c2O)c1	TRHR ag 36
CN1CCN(C(=O)C2=C[C@@H](C3CC3)C[C@@H](OCc3ccc(CO)cc3)O2)CC1	TRHR PAM 31
CC(C)[C@H](NC(=O)N1CCn2c1nc1ccccc12)C(=O)N[C@H](Cc1ccccc1)C(=O)O	none (no result: TRPML1 agonist, TRPML1 inh)
Cc1ccc(NC(=O)C2(C)Cc3ccccc3C(=O)O2)c(C)c1 (stereo not given)	TRHR PAM 50
CCOc1ccc(N(C)S(=O)(=O)c2ccc3[nH]cc(C(=O)NCc4ccccc4)c(=O)c3c2)cc1	TRHR PAM 37, TRPML1 inh inconclusive
Cc1ccc(NC(=S)N2CCC(N(C)CC3CCCO3)CC2)cc1C (stereo not given)	TRHR PAM 31
Cn1c(N)c(C(=O)COC(=O)CCC2CCCC2)c(=O)n(C)c1=O	none
Cc1ccc(N2CCN(C(=S)Nc3ccc(Cl)cc3)CC2)cc1	none
CC(=O)NC(Cc1c(F)c(F)c(F)c(F)c1F)C(=O)NCC(N)C(=O)c1ccccc1 (stereo not given)	none (no result: TRHR PAM, TRPML1 inh, TRHR ag)
C=Cc1nc(Nc2cc(F)cc(F)c2)nc(NC2CCCC2)n1	none (no result: TRPML1 agonist, TRPML1 inh)
COc1ccc(OCC(=O)NNC(=O)Nc2cccc(Cl)c2)cc1	TRHR PAM 34
O=[N+]([O-])c1cccc(S(=O)(=O)N2CCN(S(=O)(=O)c3ccc4c(c3)OCCO4)CC2)c1	none (no result: TRPML1 agonist, TRPML1 inh)
COc1ccc2c(c1)C=C/C2=C/c1ccc(N(C)C)cc1	none (no result: TRHR PAM, TRPML1 inh, TRHR ag)
COc1ccc(-n2ncc3c(N(C)C4CCCCC4)ncnc32)cc1	none
O=C1S/C(=C/c2ccc(N3CCOCC3)o2)C(=O)N1Cc1ccc(F)cc1	TRHR ag 35
O=C(NC1CC1)c1ccc2nc(-c3ccco3)c(-c3ccco3)nc2c1	none (no result: TRHR PAM, TRPML1 inh, TRHR ag)
CC(=O)c1cccc(NC(=O)COC(=O)c2ccccc2OCc2cccc(Br)c2)c1	none (no result: TRHR PAM, TRPML1 inh, TRHR ag)
N#Cc1ccc(Oc2ccc(S(=O)(=O)N3CCCC3)cn2)cc1	none
O=c1c(Oc2ccccc2Br)c(C(F)(F)F)oc2c(CN3CCCC3)c(O)ccc12	TRHR PAM 32
Cc1cc2c(cc1C)NC(c1c(C)n(C)n(-c3ccccc3)c1=O)C1=C(CC(C)(C)CC1=O)N2 (stereo not given)	TRPML1 agonist inconclusive, TRHR ag 43
CC(Sc1nccn1C)C(=O)Nc1ccc(C(N)=O)cc1 (stereo not given)	TRHR PAM 31
CCCn1c(=O)c2ccccc2n2c(SC(C)C(N)=O)nnc12 (stereo not given)	none
Cc1ccnc2ccc(I)cc12	none (no result: TRHR PAM, TRPML1 inh, TRHR ag)
O=C(COC(=O)c1cccc(S(=O)(=O)N2CCN(c3ccccc3)CC2)c1)NCc1ccco1	TRHR PAM 35
CCOC(=O)N(C)[C@H]1C[C@H]2c3[nH]c4ccccc4c3CCN2C[C@H]1[C@H](C)O	none (no result: TRHR PAM, TRPML1 inh, TRHR ag)
Clc1nc(-c2ccccn2)nc2scc(-c3ccccc3)c12	TRHR PAM 40
C[C@H](O)[C@@H]1CN2CCc3c([nH]c4ccccc34)[C@@H]2C[C@@H]1N(C)Cc1cc(Cl)cc(Cl)c1	TRPML1 agonist 69 (no result: TRHR PAM, TRHR ag)
COc1ccc(C(=O)NCc2cc(C)nc3ccccc23)cc1OC	none
C1=Cc2ccccc2/C1=C\c1ccc2c(c1)OCO2	none (no result: TRHR PAM, TRPML1 inh, TRHR ag)
COc1ccc(-c2cc(C(=O)Nc3cc(OC)c(OC)c(OC)c3)no2)cc1OC	TRHR PAM 39
COC(=O)/C=C/S(=O)(=O)c1ccc(NC(C)=O)cc1	TRHR PAM 33
N#CCC(=O)Nc1ccc(C(=O)NCC(c2ccco2)N2CCCCC2)cc1 (stereo not given)	TRHR PAM 38
Cn1nc(C(=O)NCc2ccccc2)cc1C(=O)NCc1ccccc1	none
Cc1c(O)c(S(=O)c2ccccc2)c(=O)n(-c2ccccc2)c1-c1ccccc1 (stereo not given)	TRHR PAM 32
COC(=O)C[C@H]1c2ccccc2S(=O)(=O)N1c1ccc(N(C)C)cc1	none (no result: TRHR PAM, TRPML1 inh, TRHR ag)
O=c1[nH]c(/C=C/c2ccc(Br)cc2)nc2ccccc12	none
CC1(C)CSC(=NCc2ccccc2)N1C(=O)c1cccc([N+](=O)[O-])c1	TRPML1 agonist 94, TRHR ag 56
O=C(C[n+]1cccc(Br)c1)c1ccc(I)cc1	none (no result: TRHR PAM, TRPML1 inh, TRHR ag)
CCOc1ccc(OCC)c(S(=O)(=O)N2CCOCC2)c1	TRHR PAM 33
COc1ccc(C(=O)NNC(=S)NC(=O)C(C)(C)C)cc1	TRPML1 agonist 51, TRHR ag 79
CSc1ccc(S(=O)(=O)NC(C)c2ccccc2)cc1 (stereo not given)	none
Cc1ccc(NC(=O)CN(C)C(=O)Cn2c(=O)oc3ccccc32)cc1	TRHR PAM 31
CN(C)c1ccc(N=Cc2cccc3ccccc23)cc1	none (no result: TRHR PAM, TRPML1 inh, TRHR ag)
COc1ccc(NC(=O)c2ccc(-c3cccc(Cl)c3C)o2)cc1	none
COc1ccc(/C=C/C(=O)OCC(=O)Nc2cccc(C(C)=O)c2)cc1	TRHR PAM 37
CC(C)(C)C(=O)NC(=S)NNC(=O)c1sc2ccccc2c1Cl	TRPML1 agonist 71
CS(=O)(=O)N(CC(=O)NCCc1ccccc1)C1CCCCC1	TRHR PAM 40
COc1cccc(N(CC(=O)Nc2cccc(C(C)=O)c2)S(C)(=O)=O)c1	none
COc1ccccc1NC(=O)C(C)Sc1nccn1C (stereo not given)	none
COc1ccccc1CNS(=O)(=O)c1cc2c3c(c1)CCN3C(=O)CC2	TRHR PAM 30!
O=C(Nc1ccc(N2CCCCC2)cc1)c1ccc2ccccc2n1	TRPML1 agonist 87, TRPML1 inh inconclusive
COc1ccc(CN=Cc2[nH]c3ccc(Br)c(Cl)c3c2O)cc1	none
Cc1ccc(NC(=O)c2ccc(-c3cccc(Cl)c3C)o2)cc1	TRHR PAM 36
